Assay results reported in PubChem BioAssay (NCATS).
Results filed as inconclusive are left out. Active and inactive are the calls of the source. The call rests on the fitted dose curve; in most records, active means well fitted curve in the direction sought with a large enough effect; inconclusive means small, poorly fitted or top-dose-only effect, or another doubt; inactive means no such curve, though single readings can be large; an effect the other way counts as inactive or inconclusive.

What was measured:
[1] = Quantitative High-Throughput drug screen in 47 multiple myeloma cell lines against the NCATS MIPE library collection: Karpas417_ECACC cell viability assay (AID 1918961); conditions: Karpas417 myeloma viability, CellTiter-Glo ATP luminescence, 48 h; viability (% of DMSO): at 45.8 µM (top of the series)
Method in brief: (§1)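 CellTiter-Glo ATP luminescence gave viability after 48 h compound treatment at 37C of 500 multiple myeloma cells per well. Normalisation used DMSO-only wells as 100% and media-only wells as 0% viability; primary qHTS of approved and investigational drugs.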

[2] = Quantitative High-Throughput drug screen in 47 multiple myeloma cell lines against the NCATS MIPE library collection: JIM3_ECACC cell viability assay (AID 1918963; further: nearly all actives have a fitted effect of over 35% in size)
Method in brief: (§2)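 Myeloma cells (500 per well) were exposed to MIPE 4.0 compounds by pin transfer and incubated 48 hours at 37C, 5% CO2. Viability was read as ATP by CellTiter-Glo luminescence, normalised to DMSO (100%) and media-only (0%) wells.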

[3] = Quantitative High-Throughput drug screen in 47 multiple myeloma cell lines against the NCATS MIPE library collection: INA6_PLB cell viability assay (AID 1918965; further: nearly all actives have a fitted effect of over 55% in size)
Method in brief: as §1

[4] = Quantitative High-Throughput drug screen in 47 multiple myeloma cell lines against the NCATS MIPE library collection: H1112_PLB cell viability assay (AID 1918967; further: nearly all actives have a fitted effect of over 30% in size)
Method in brief: (§3)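 We plated 500 myeloma cells per well, pinned in MIPE 4.0 compounds, and incubated for 48 hours at 37C. ATP was then quantified with CellTiter-Glo, with DMSO and media-only wells defining 100% and 0%.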

[5] = Quantitative High-Throughput drug screen in 47 multiple myeloma cell lines against the NCATS MIPE library collection: Karpas25_ECACC cell viability assay (AID 1918968; further: nearly all actives have a fitted effect of over 35% in size)
Method in brief: as §3

[6] = Quantitative High-Throughput drug screen in 47 multiple myeloma cell lines against the NCATS MIPE library collection: KMS27_JCRB cell viability assay (AID 1918970); conditions: KMS27 myeloma cells, CellTiter-Glo ATP viability, 48 h; viability (% of DMSO): at 45.8 µM (top of the series); further: nearly all actives have a fitted effect of over 30% in size
Method in brief: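 Luminescent ATP read-out (CellTiter-Glo, 5 min at room temperature) after 48 h compound exposure of 500 KMS27_JCRB cells per well; DMSO wells define full viability and media-only wells zero.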

[7] = Quantitative High-Throughput drug screen in 47 multiple myeloma cell lines against the NCATS MIPE library collection: KMS12PE_JCRB cell viability assay (AID 1918972); further: nearly all actives have a fitted effect of over 30% in size
Method in brief: as §1

[8] = Quantitative High-Throughput drug screen in 47 multiple myeloma cell lines against the NCATS MIPE library collection: KMS26_JCRB cell viability assay (AID 1918975); further: nearly all actives have a fitted effect of over 45% in size
Method in brief: (§4)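 Myeloma cell lines, 500 cells per well, exposed to MIPE 4.0 library compounds for 48 h at 37C, 5% CO2. Viability from ATP by CellTiter-Glo luminescence; normalised to DMSO (100%) and media-only (0%) wells.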

[9] = Quantitative High-Throughput drug screen in 47 multiple myeloma cell lines against the NCATS MIPE library collection: MOLP8_DSMZ cell viability assay (AID 1918977); further: nearly all actives have a fitted effect of over 45% in size
Method in brief: (§5)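 ATP-based CellTiter-Glo luminescence after 48 h drug exposure (37 °C, 5% CO2) of 500 myeloma cells per well. DMSO-only wells set 100% viability, media-only wells 0%; MIPE 4.0 library added by pin tool.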

[10] = Quantitative High-Throughput drug screen in 47 multiple myeloma cell lines against the NCATS MIPE library collection: NCIH929_DSMZ cell viability assay (AID 1918978); further: nearly all actives have a fitted effect of over 35% in size
Method in brief: as §5

[11] = Quantitative High-Throughput drug screen in 47 multiple myeloma cell lines against the NCATS MIPE library collection: MM1R_ATCC cell viability assay (AID 1918981); further: nearly all actives have a fitted effect of over 35% in size
Method in brief: as §5

[12] = Quantitative High-Throughput drug screen in 47 multiple myeloma cell lines against the NCATS MIPE library collection: JIM1_ECACC cell viability assay (AID 1918964)
Method in brief: as §3

[13] = Quantitative High-Throughput drug screen in 47 multiple myeloma cell lines against the NCATS MIPE library collection: JJN3_DSMZ cell viability assay (AID 1918966; further: nearly all actives have a fitted effect of over 50% in size)
Method in brief: as §3

[14] = Quantitative High-Throughput drug screen in 47 multiple myeloma cell lines against the NCATS MIPE library collection: KMS20_JCRB cell viability assay (AID 1918973); further: nearly all actives have a fitted effect of over 45% in size
Method in brief: as §3

[15] = Quantitative High-Throughput drug screen in 47 multiple myeloma cell lines against the NCATS MIPE library collection: OCIMY1_PLB cell viability assay (AID 1918979); further: nearly all actives have a fitted effect of over 35% in size
Method in brief: as §5

[16] = Quantitative High-Throughput drug screen in 47 multiple myeloma cell lines against the NCATS MIPE library collection: MM1S_ATCC cell viability assay (AID 1918980); further: nearly all actives have a fitted effect of over 45% in size
Method in brief: as §5

[17] = Quantitative High-Throughput drug screen in 47 multiple myeloma cell lines against the NCATS MIPE library collection: KMS12BM_JCRB cell viability assay (AID 1918971); further: nearly all actives have a fitted effect of over 35% in size
Method in brief: as §4

[18] = Quantitative High-Throughput drug screen in 47 multiple myeloma cell lines against the NCATS MIPE library collection: KMS21BM_JCRB cell viability assay (AID 1918974); conditions: ATP luminescence, 48 h; viability: at 45.8 µM (top of the series)
Method in brief: as §3

[19] = Quantitative High-Throughput drug screen in 47 multiple myeloma cell lines against the NCATS MIPE library collection: MMM1_PLB cell viability assay (AID 1918976); further: nearly all actives have a fitted effect of over 35% in size
Method in brief: as §5

[20] = Quantitative High-Throughput drug screen in 47 multiple myeloma cell lines against the NCATS MIPE library collection: KHM11_PLB cell viability assay (AID 1918962); further: nearly all actives have a fitted effect of over 35% in size
Method in brief: as §2
Potency means the concentration at half of the fitted maximal effect.

COC1=C(OC)C(=O)C(CC=C(C)CCC=C(C)CCC=C(C)CCC=C(C)CCC=C(C)CCC=C(C)CCC=C(C)CCC=C(C)CCC=C(C)CCC=C(C)C)=C(C)C1=O
inactive: Potency [1] | Potency [2] | Potency [3] | Potency [4] | Potency [5] | Potency [6] | Potency [7] | Potency [8] | Potency [9] | Potency [10] | Potency [11]

COc1ccc(C(C)=O)c(O)c1
inactive: Potency [2] | Potency [12] | Potency [3] | Potency [13] | Potency [4] | Potency [7] | Potency [14] | Potency [9] | Potency [10] | Potency [15]
active: Potency [1] 418 nM | Potency [16] 4690 nM

CC(C)N(CC[C@H](c1ccccc1)c1cc(CO)ccc1O)C(C)C
inactive: Potency [1] | Potency [2] | Potency [3] | Potency [5] | Potency [6] | Potency [17] | Potency [7] | Potency [8] | Potency [9] | Potency [10] | Potency [15] | Potency [11]

COc1cc(OC)c(C=CS(=O)(=O)Cc2ccc(OC)c(NCC(=O)O)c2)c(OC)c1
active: Potency [1] 1180 nM | Potency [2] 209 nM | Potency [12] 37.2 nM | Potency [3] 296 nM | Potency [13] 1050 nM | Potency [4] 418 nM | Potency [5] 332 nM | Potency [6] 74.3 nM | Potency [17] 418 nM | Potency [7] 105 nM | Potency [14] 1180 nM | Potency [18] 83.3 nM | Potency [8] 1320 nM | Potency [19] 743 nM | Potency [9] 2090 nM | Potency [10] 2640 nM | Potency [15] 418 nM | Potency [16] 4180 nM | Potency [11] 2350 nM

CCOc1cc2c(c(F)c1OCC)C(=N)N(CC(=O)c1cc(N3CCOCC3)c(OC)c(C(C)(C)C)c1)C2
inactive: Potency [1]
active: Potency [2] 9350 nM | Potency [3] 11800 nM | Potency [13] 18700 nM | Potency [4] 11800 nM | Potency [5] 9350 nM | Potency [17] 18700 nM | Potency [14] 9350 nM | Potency [8] 18700 nM | Potency [19] 10500 nM | Potency [15] 20900 nM | Potency [16] 14800 nM

CCN(C(=O)c1c(O)c2c(Cl)cccc2n(C)c1=O)c1ccccc1
active: viability (% of DMSO) [1] 104% | Potency [6] 16600 nM
inactive: Potency [2] | Potency [4] | Potency [5] | Potency [17] | Potency [9] | Potency [10] | Potency [15] | Potency [11]

O=C(C[C@@H]1CC=CCCC(=O)O[C@H](c2ccccc2)CNC1=O)NCc1ccc(Cl)cc1
inactive: Potency [13] | Potency [5] | Potency [17] | Potency [8] | Potency [9] | Potency [15] | Potency [11]
active: viability (% of DMSO) [1] 118% | Potency [20] 2640 nM | Potency [4] 4690 nM | Potency [16] 16600 nM

CNC(=O)c1ccc(Nc2cc(Nc3ccccc3S(=O)(=O)C(C)C)c3cc[nH]c3n2)nc1
active: Potency [1] 118 nM | Potency [2] 1180 nM | Potency [12] 3320 nM | Potency [3] 469 nM | Potency [13] 16600 nM | Potency [4] 4180 nM | Potency [5] 590 nM | Potency [6] 2090 nM | Potency [17] 16600 nM | Potency [7] 1180 nM | Potency [14] 935 nM | Potency [18] 418 nM | Potency [8] 18700 nM | Potency [19] 11800 nM | Potency [9] 10500 nM | Potency [10] 935 nM | Potency [16] 13200 nM | Potency [11] 6620 nM

O=C(c1ccc(F)cc1)N1CCC[C@H](c2nc(-c3ccc(F)cc3)no2)C1
inactive: Potency [1] | Potency [12] | Potency [3] | Potency [13] | Potency [4] | Potency [5] | Potency [6] | Potency [7] | Potency [14] | Potency [8] | Potency [9] | Potency [10] | Potency [15] | Potency [11]

O=c1ccn([C@@H]2O[C@H](CO)[C@H](O)[C@@H]2F)c(=O)[nH]1
active: Potency [5] 9350 nM | Potency [19] 2640 nM | Potency [10] 11800 nM | Potency [16] 5260 nM
inactive: Potency [1] | Potency [2] | Potency [7] | Potency [14] | Potency [18] | Potency [9] | Potency [15] | Potency [11]

COc1cc2c(cc1OC)[C@@H]1C(=O)c3ccc4c(c3O[C@@H]1CO2)C=CC(C)(C)O4
active: Potency [1] 209 nM | Potency [2] 8330 nM | Potency [12] 1180 nM | Potency [3] 1 nM | Potency [13] 9350 nM | Potency [4] 29.6 nM | Potency [17] 418 nM | Potency [14] 6620 nM | Potency [18] 66.2 nM | Potency [8] 9350 nM | Potency [19] 18.7 nM | Potency [9] 11800 nM | Potency [16] 2960 nM

CC(C)(O)Cn1c(NC(=O)c2ccc(-c3cn[nH]c3)s2)nc2cc(CN3CCOCC3)ccc21
active: Potency [1] 118 nM | Potency [2] 1320 nM | Potency [12] 418 nM | Potency [3] 833 nM | Potency [13] 1320 nM | Potency [4] 2640 nM | Potency [5] 935 nM | Potency [6] 372 nM | Potency [17] 2350 nM | Potency [7] 469 nM | Potency [14] 2960 nM | Potency [19] 2090 nM | Potency [9] 1180 nM | Potency [10] 1660 nM | Potency [15] 1480 nM | Potency [16] 1660 nM | Potency [11] 1660 nM
